This passage reports AC50 and outcome results from PubChem BioAssay (EPA / NIEHS).

Inconclusive results are not listed. Calls of active or inactive are those of the source. How the source made its calls: active means hit-call score of the fitted dose curve at least 0.9, where 1 is the maximum; inconclusive means response in the unintended direction; inactive means score below 0.9.

In general, AC50 refers to the concentration at which the activity in the assay is half-maximal.

Chain of Broad substrate specificity ATP-binding cassette transporter ABCG2 (Homo sapiens) (Q9UNQ0 whole entry, looked up): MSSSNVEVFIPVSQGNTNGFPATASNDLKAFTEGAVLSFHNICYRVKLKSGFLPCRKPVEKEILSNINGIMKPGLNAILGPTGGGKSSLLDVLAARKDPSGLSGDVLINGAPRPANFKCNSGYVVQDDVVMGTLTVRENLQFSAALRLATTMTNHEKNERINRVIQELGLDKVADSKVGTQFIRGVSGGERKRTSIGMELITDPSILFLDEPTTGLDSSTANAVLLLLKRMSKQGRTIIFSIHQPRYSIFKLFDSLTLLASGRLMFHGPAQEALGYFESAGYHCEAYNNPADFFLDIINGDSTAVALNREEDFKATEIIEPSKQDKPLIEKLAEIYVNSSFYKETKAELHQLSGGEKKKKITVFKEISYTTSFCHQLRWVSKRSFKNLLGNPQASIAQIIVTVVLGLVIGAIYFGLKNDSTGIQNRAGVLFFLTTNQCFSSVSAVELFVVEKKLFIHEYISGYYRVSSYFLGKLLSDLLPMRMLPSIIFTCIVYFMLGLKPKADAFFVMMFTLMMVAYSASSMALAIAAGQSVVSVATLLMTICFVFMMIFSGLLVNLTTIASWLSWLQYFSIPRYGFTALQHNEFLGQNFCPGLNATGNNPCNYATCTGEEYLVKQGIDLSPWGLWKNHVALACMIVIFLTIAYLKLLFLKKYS

Read-out in this experiment: Broad substrate specificity ATP-binding cassette transporter ABCG2 (Homo sapiens) (UniProt Q9UNQ0)
Kind of experiment: CLD_ABCG2_48hr: CellzDirect (CLD) Gene Expression Assay for ABC Transporter (ABCG2) at 48 hours (AID 2283704).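 On AC50: potency for induction of ABCG2 mRNA above the DMSO baseline.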 As for the experimental part: CLD_48hr is a cell-based, multiplexed-readout assay that uses hepatocyte, a human liver primary cell, with measurements taken at 48 hours after chemical dosing in a 96-well plate.CLD_ABCG2_48hr is one of 16 assay component(s) measured or calculated from the CLD_48hr assay. It is designed to make measurements of mRNA induction, a form of inducible reporter, as detected with chemiluminescence signals by Quantitative Nuclease Protection Assay (qNPA) technology.Data from the assay component CLD_ABCG2_48hr was analyzed at the endpoint, CLD_ABCG2_48hr, in the positive analysis fitting direction relative to DMSO as the negative control and baseline of activity. Using a type of inducible reporter, gain-of-signal activity can be used to understand changes in the reporter gene as they relate to the gene ABCG2. Furthermore, this assay endpoint can be referred to as a primary readout. To generalize the intended target to other relatable targets, this assay endpoint is annotated to the transporter intended target family, where subfamily is ABC transporter.
Human hepatocyte cultures were treated daily for two consecutive days with fresh dosing solutions containing appropriate concentrations of the 320 ToxCast chemicals (chemical identities were blinded to CellzDirect and other ToxCast collaborators), vehicle control (0.2% DMSO), and positive control inducers as summarized in Table 1. Due to the large number of treatment groups and chemicals examined, the ToxCast chemicals were divided into two groups (spanning two independent cultures of hepatocytes from separate donor preparations (Hu778: ToxCast plates 1 and 2; Hu776: ToxCast plates 3 and 4). Each preparation of human hepatocyte cultures was treated with respective vehicle control, medium only control, set of six positive controls/reference chemicals for the five hepatic receptor pathways, and a subset of eight of the ToxCast chemicals (indoxacarb, pyrithiobac-sodium, norflurazon, cyhalofop-butyl, methomyl, thiram, acetochlor, and propiconazole). These replicate data, coupled with internal replicates designed within the blinded ToxCast chemical library, provided additional data to evaluate interindividual differences between hepatocyte preparations and their potential impact on chemical profiles.Cell morphology and integrity were evaluated using phase-contrast microscopy as an indicator of hepatocyte cell health (Tyson & Green, 1987). Cultures for each treatment group (i.e., media, vehicle [0.2% DMSO], positive control inducers [multiple concentrations], and the ToxCast chemicals [multiple concentrations]) were observed and cell morphology was assessed relative to vehicle control cultures at each harvest time point (0, 6, 24, or 48 h). […] Images were evaluated at the conclusion of the study to assess changes in cell integrity and account for the effects of chemical exposure on uncharacteristic changes in concentration-dependent gene expression profiles. The results from these determinations of apparent cytotoxicity were annotated (yes/no) alongside the corresponding qNPA data for reference.At the conclusion of each treatment period, hepatocyte cultures (96-well) were washed with 1 volume of HBSS, lysed by addition of 25 ul ArrayPlate lysis buffer (HTG, Tucson, AZ), and 70 ul/well of Denaturation Oil, denatured by incubation at 95C for 10 min, and frozen at approximately -70C until analysis by nuclease protection assay (qNPA) (Roberts et al., 2007). For qNPA analysis, cell lysates were thawed at 50C for approximately 30 min, qNPA probes were added, and samples were incubated at 95C for 10 min to begin the detection process by denaturing the target RNA, dissociating the duplexes and secondary structure hybridization. At the conclusion of the hybridization period, S1 nuclease reagent was added to each sample to digest all nonprotected nucleotides at 50C for 60-90 min. […]
Regarding `C=CCOC(Cn1ccnc1)c1ccc(Cl)cc1Cl` (centres undefined), the AC50 was 34.9 µM (active).
`CC(C)(C)[C@@H](O)[C@@H](Cc1ccc(Cl)cc1)n1cncn1`: the compound was classed as inactive.
Still for that read-out and setting: under `CCOC(=O)C(C)Oc1ccc(Oc2nc3ccc(Cl)cc3o2)cc1` (centres undefined) stands “inactive”; under `CCNc1nc(N)nc(Cl)n1`, “inactive”.
Still for that read-out and setting: under `CCOC(=O)NCCOc1ccc(Oc2ccccc2)cc1` stands “inactive”; under `CC1(C)C(C=C(Cl)Cl)C1C(=O)OCc1cccc(Oc2ccccc2)c1` (centres undefined), “inactive”.
Consider `CCCOC(=O)NCCCN(C)C`, for which the outcome was inactive.
For the compound `S=C([S-])NCCNC(=S)[S-].[Mn+2]`, the AC50 is 3.4 µM (active).
Regarding `CCCCCOC(=O)COc1cc(N2C(=O)C3=C(CCCC3)C2=O)c(F)cc1Cl`, the outcome was inactive.
Same read-out and setting: the result for `COC(=O)c1ccccc1C(=O)O` reads “inactive”.
On to `S=C(S)NCCNC(=S)S.[Mn+2].[S-]C([S-])=NCCN=C([S-])[S-].[Zn+2]`, for which the AC50 is 3.67 µM (active).
For the compound `CCC(C)OC(=O)N1CCCCC1CCO` (centres undefined), the outcome was inactive.
As for `N#CSCSc1nc2ccccc2s1`, the result was inactive.
In the case of `COc1c(Cl)ccc(Cl)c1C(=O)O`, the outcome was inactive.
For the compound `Cc1nn(C)c(Oc2ccccc2)c1C=NOCc1ccc(C(=O)OC(C)(C)C)cc1`, the outcome was inactive.
Still for that read-out and setting: the result for `COC(=O)c1ccc(I)cc1S(=O)(=O)NC(=O)Nc1nc(C)nc(OC)n1` reads “inactive”; that for `CCCN(CCC)C(=O)SCC`, “inactive”; that for `CC(C)(c1ccc(O)cc1)c1ccc(O)cc1`, “inactive”.
As for `CCCCC(CC)CN1C(=O)C2C3C=CC(C3)C2C1=O` (centres undefined), the result was inactive.
Same read-out and setting: the result for `CCOC(=O)COc1cc(-n2ncc(C(F)(F)F)c(C)c2=O)c(F)cc1Cl` reads “inactive”.
Same read-out and setting: the result for `COCCO` reads “inactive”.
Same read-out and setting: the result for `C#CCOC(=O)[C@@H](C)Oc1ccc(Oc2ncc(Cl)cc2F)cc1` reads “inactive”.
On to `CSC(=O)c1cccc2nnsc12`, for which the result was inactive.
Take `CCC(O)=C1C(=O)CC(C(=O)O)CC1=O` (centres undefined): the call was inactive.
